Source: PubChem BioAssay (Tox21)
Inconclusive results are not listed. Active and inactive are the calls of the source. Calls follow the shape of the dose curve; as a rule, active = well fitted activation curve with a large enough effect in the repeat runs; inconclusive = weak or mixed curves; inactive = flat fitted curve, though single readings scatter.

Test: A CellTox Green Cytotoxicity Assay to monitor cytotoxicity in HepG2 cells - 40 hour (AID 1224879); also: nearly all actives have a fitted effect of over 40% in size
Details: CellTox Green fluorescence; series mostly up to 76.8 µM; cytotoxicity increase: at the top concentration
From the text: National Center for Advancing Translational Sciences [NCATS]
NIH Chemical Genomics Center [NCGC]
U.S. Environmental Protection Agency [EPA]
National Institutes of Environmental Health Sciences [NIEHS]
National Toxicology Program [NTP]
Cell-based models are critical for drug discovery. Determining the natural cytotoxic effects resulting from test compounds is an essential research activity. A CellTox Green Cytotoxicity Assay to monitor cytotoxicity in real time of continues cell culture during 40 hours of the compound treatment was used to screen Tox21 10K library compounds in HepG2 cells. CellTox Green Cytotoxicity Assay is a nonlytic, homogeneous, biofluorescent method to measure cytotoxicity in cell culture after experimental manipulation. The assay system uses a proprietary asymmetric cyanine dye that is excluded from viable cells but preferentially stains the dead cell's DNA. […] Viable cells produce no appreciable increases in fluorescence. Therefore, the fluorescence signal produced by the binding interaction with dead cell DNA is proportional to cytotoxicity.
The mixture of HepG2 cell suspension and reagents were dispensed at 600cells/6 ul/well in 1536-well tissue culture treated black solid bottom plates using a Multidrop dispenser. After the assay plates were incubated at a 37 C/5% CO2 incubator for 5 hours, 23 nL of compounds dissolved in DMSO, positive and negative controls was transferred to the assay plate by a pintool work station. The plates were incubated at 37 C for 40 hours. The fluorescence intensity were measured at 0h, 8h, 16h, 24h, 32h and 40h time points using ViewLux plate reader during compound treatment.
% is scaled to controls: 0 for no effect and ±100 for the full control effect.

Row | SMILES | cytotoxicity increase
1 | CCCCOCC(C)O (stereo not given) | -1.68% (inactive)
2 | CCn1cc(C(=O)O)c(=O)c2cnc(N3CCCC3)nc21 | 2.25% [at 6.97 µM] (inactive)
3 | CC(S)C(C)S (stereo not given) | -6.51% (inactive)
4 | Cc1ccccc1C(N)=O | -3.39% (inactive)
5 | CC(C)C1OCCN1CCOC(=O)NCCCCCCNC(=O)OCCN1CCOC1C(C)C (stereo not given) | 14.9% (inactive)
6 | N[C@@H](Cc1ccc(O)cc1)C(=O)O | -8.31% [at 6.97 µM] (inactive)
7 | CCCSSCCC | 8.44% (inactive)
8 | CCCCSCCCC | 3.32% (inactive)
9 | CC(O)COC(C)(C)C (stereo not given) | 6.9% (inactive)
10 | CC(=O)CCc1ccc(OC(C)=O)cc1 | -4.15% (inactive)
11 | C[C@@H](O)C(=O)O | -6.55% (inactive)
12 | C=CCN1C[C@H](C(=O)N(CCCN(C)C)C(=O)NCC)C[C@@H]2c3cccc4[nH]cc(c34)C[C@H]21 | 1.25% [at 35.3 µM] (inactive)
13 | CC(=O)O[C@H]1C[C@@H]2CC[C@@]1(C)C2(C)C | 3.48% (inactive)
14 | COc1c2occc2c(OC)c2c(=O)cc(C)oc12 | -11.4% [at 35.3 µM] (inactive)
15 | CC1OCCC1=O (stereo not given) | -0.3% (inactive)
16 | Cn1nnc2c(C(N)=O)ncn2c1=O | 0.118% [at 35.3 µM] (inactive)
17 | C=CC(=O)CCCCC | -11% (inactive)
18 | c1ccc2cnccc2c1 | 0.412% (inactive)
19 | CCCCOCCOC(=O)COc1ccc(Cl)cc1Cl | -1.38% (inactive)
20 | O=C(O)c1cc2ccccc2nc1C(=O)O | -5.95% (inactive)

Row | SMILES | cytotoxicity increase
21 | Cc1c(NC(=O)c2cccnc2)c(=O)n(-c2ccccc2)n1C | 6.22% [at 35.3 µM] (inactive)
22 | O=[N+]([O-])c1c(Cl)cc(Cl)cc1Cl | 2.36% (inactive)
23 | CC(C)=CCC[C@@](C)(O)[C@H]1CC=C(C)CC1 | 1.02% [at 35.3 µM] (inactive)
24 | CC(=O)OC(C)=O | 0.496% (inactive)
25 | CN(C)C(C)(C)CO | -8.2% (inactive)
26 | O=C1c2ccccc2C(=O)c2cc(Cl)ccc21 | 1.15% [at 6.97 µM] (inactive)
27 | C=C(C)[C@@H]1CC=C(C)CC1 | 7.15% (inactive)
28 | CCNC(=O)NCc1cccc(Cl)c1 | -10.4% [at 35.3 µM] (inactive)
29 | CNCCS(=O)(=O)O | -1.37% (inactive)
30 | COCCc1ccccn1 | 5.98% [at 35.3 µM] (inactive)
31 | CC(C)COC(=O)c1ccccc1 | -6.45% (inactive)
32 | CC1=C(O)C(=O)C(C)O1 (stereo not given) | -13.3% (inactive)
33 | Nc1nc(-c2ccccc2)c(Br)c(=O)[nH]1 | 0.181% [at 35.3 µM] (inactive)
34 | Cc1cccc(Cl)c1 | 4.16% (inactive)
35 | CN(C)CCOC(=O)C(c1ccccc1)C1(O)CCCC1 (stereo not given) | -7.32% [at 35.3 µM] (inactive)
36 | NCCOCCN | -12.1% (inactive)
37 | CCC(=O)CC | -0.779% (inactive)
38 | OCC1CCC(CO)CC1 (stereo not given) | 0.75% (inactive)
39 | CCCCOC(=O)[C@H](C)O | 0.799% (inactive)
40 | Cc1ccc(C)c([N+](=O)[O-])c1 | -1.28% (inactive)
